Screening data: PubChem, several laboratories
Only some compounds are listed: those with a hit (about 5.7% of all), similar ones and a draw of the others.
FAS TE block = FAS thioesterase (human) inhibition; P49327; recombinant FAS-TE, OMFH fluorogenic substrate, fluorescence endpoint; inhibition, % at 15 µM; 360,000 tested, 0.67% active; AID 602261;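 active = compounds whose normalised, plate-corrected inhibition of enzyme fluorescence in the single-dose primary screen is 50% or more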
MPTP block = permeability transition pore inhibition; isolated mouse mitochondria, Ca2+ swelling absorbance, 30 min; inhibition, % at 10 µM; 360,000 tested, 1.4% active; AID 602449;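 active = inhibition of 50% or more, scaled per plate between neutral and stimulator controls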
Myeloid diff MLP = myeloid differentiation induction; ER-HoxA9 myeloid progenitors, lysozyme-GFP differentiation, flow cytometry; calls only at 10 µM; 360,000 tested, 1% active;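 active = normalized GFP-positive differentiation at or above the plate's own cutoff, the solvent-only control mean plus 3 SD; inconclusive = no clear call, values can overlap the other calls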;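 also: cells exposed to compound for four days before flow analysis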
GRIN3A LBD mod = modulators (binders) of human NR3A ligand-binding domain | NR3A LBD differential scanning fluorimetry, Tm shift; 0% = protein alone, 100% = glycine-bound protein | Tm shift relative to glycine control, % at 25 µM | 340,000 tested, 2.5% active | AID 1259313;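 active = melting temperature shift of at least 10% of the positive control shift, at one fixed dose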
rCAG binder = molecules binding r(CAG) RNA repeats; inhibition, % at 3 µM; 370,000 tested, 1.3% active; r(CAG) RNA repeat, TO-PRO-1 dye displacement fluorescence;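 active = inhibition above the plate cutoff, the mean of all test compounds on that plate plus 3 SD, cut at about 35% in these data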;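 also: higher means more dye released from RNA so lower well fluorescence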
MPTP counter = mitochondrial membrane potential, counter-screen; shares compounds with MPTP block; isolated mitochondria, Rhodamine 123 fluorescence; inhibition, % at 10 µM; 5,000 tested, 78% active; AID 624504; in the data active = inhibition above about 22%
MPTP swell DR = dose response confirmation of mitochondrial permeability transition pore inhibitors. 780 tested, 58% active. AID 651561. shares compounds with MPTP block. IC50, µM. isolated mitochondria swelling, absorbance; in the data active = IC50 below about 20 µM
MPTP cs DR = active in counter-screen for permeability transition pore inhibitors. IC50, µM. 780 tested, 49% active. shares compounds with MPTP block. AID 651564. isolated mitochondria counterscreen, fluorescence read-out; in the data active = IC50 below about 80 µM
Large screens that a line does not name were inactive (follow-up assays come after a bar, where shown).

CCOC(=O)c1ccc(NC(=O)Nc2ccc3c(c2)OCCO3)cc1	MPTP block 74, GRIN3A LBD mod 14 | MPTP counter 78
COc1ccc(C2=NOC(C(=O)N3CCCCCC3)C2)cc1OC (centres undefined)	none (no result: rCAG binder)
CCc1nn2cc(C(=O)c3cc(Cl)ccc3O)cnc2c1-c1ccc(F)cc1	MPTP block 100, GRIN3A LBD mod 27 | MPTP counter 93
CCCCCCCCC(=O)NC(NC(=S)N1CCOCC1)C(Cl)(Cl)Cl (centres undefined)	MPTP block 88 | MPTP counter 86
COc1ccc(CCNC(=O)C2CCCN(Cc3nc(-c4ccccc4C)oc3C)C2)cc1OC (centres undefined)	MPTP block 59 | MPTP counter inactive | MPTP swell DR 18 | MPTP cs DR 35
CCc1ccc(OCC(=O)Nc2ccncc2)cc1	MPTP block 63 | MPTP counter 58
Cc1cc(C(=O)CSc2nc3ccc(Cl)cc3[nH]2)c(C)n1Cc1ccco1	MPTP block 51 | MPTP counter 53
C[C@H](O)[C@@H]1C(=O)N2CCc3c([nH]c4cccc(-c5ccccc5)c34)[C@@H]2C[C@@H]1N(C)C(=O)c1ccccc1	none (no result: FAS TE block, MPTP block, Myeloid diff MLP, GRIN3A LBD mod)
CS(=O)(=O)Nc1ccccc1-c1cccc2nccn12	none (no result: GRIN3A LBD mod)
Cc1ccc(-n2c(SCc3cccc(F)c3)nc3ccccc3c2=O)cc1	none (no result: FAS TE block, MPTP block, Myeloid diff MLP, GRIN3A LBD mod)
O=C(Nc1cccc(F)c1)c1cc(S(=O)(=O)NCCC2=CCCCC2)ccc1F	MPTP block 62.6, GRIN3A LBD mod 22.4 | MPTP counter 77.6
O=S(=O)(c1cccc(NC(=S)N2CCN(c3cccc(Cl)c3)CC2)c1)C(F)F	MPTP block 77, GRIN3A LBD mod 26 | MPTP counter 86
Nc1ccc(C(=O)N/N=C/c2sc(N3CCOCC3)nc2-c2ccccc2)cc1	none
CCN1CCN(c2ccc(S(=O)(=O)N3CCCCC3)cc2NC(=O)/C=C/c2ccc(F)cc2)CC1	MPTP block 78 | MPTP counter inactive | MPTP swell DR inactive
Cc1ccc(NC(=S)Nc2ccc(OC(F)F)c(Cl)c2)cc1Cl	MPTP block 95, GRIN3A LBD mod 38 | MPTP counter 92
COc1ccccc1NC(=O)c1ccc(S(=O)(=O)N(C)c2ccccc2OC)cc1	none
N#C/C(=N\Nc1ccc(Cl)cc1)C(N)=S	MPTP block 70.0 | MPTP counter 91.9
COC(=O)C1=C(C)N(Cc2ccccc2C(F)(F)F)C(=NCc2ccc(OC)cc2)NC1c1ccc(C(F)(F)F)cc1 (centres undefined)	none (no result: FAS TE block, MPTP block, Myeloid diff MLP, GRIN3A LBD mod)
Cn1ncc(Cl)c1C(=O)N1CCN(C(=O)c2ccco2)CC1	MPTP block 73.0 | MPTP counter inactive | MPTP swell DR inactive | MPTP cs DR inactive
O=C(COC(=O)C1CC2C=CC1C2)Nc1cccc(S(=O)(=O)N2CCCCCC2)c1 (centres undefined)	MPTP block 65 | MPTP counter 70
CCOc1ccc(NC(=S)c2ccncc2)cc1	MPTP block 56 | MPTP counter inactive | MPTP swell DR 19 | MPTP cs DR 31
Cc1cc(C)c2sc(N(CCCN(C)C)C(=O)c3ccc(S(=O)(=O)N4CCCc5ccccc54)cc3)nc2c1	MPTP block 64 | MPTP counter inactive
NC(=O)CCN1CCN(CCOC2Cc3cc(Cl)ccc3Sc3ccccc32)CC1 (centres undefined)	MPTP block 61.6 | MPTP counter inactive | MPTP swell DR inactive | MPTP cs DR inactive
O=C(NCc1ccccc1)c1cccc(COc2ccccc2Cl)c1	none
Cc1cc(Cl)ccc1NC(=S)NCCC(c1ccccc1)c1ccccc1	MPTP block 100 | MPTP counter 97
COc1ccc(NC(=O)c2cc(-c3cc(OC)c(OC)c(OC)c3)nc3ccccc23)cc1OC	none
CCCCOc1ncnc2c1[nH]c1ccc(C)cc12	MPTP block 83 | MPTP counter 56
CCOc1ccccc1NC(=O)Cn1nnc(C(=O)NCc2ccc3c(c2)OCO3)c1N	Myeloid diff MLP inconclusive
Nc1ccc(S(=O)(=O)c2ccc(NC(=O)c3cccnc3)cc2)cc1	none
CC(=O)c1c(C)[nH]c(C(=O)Nc2ccc(C)c(S(=O)(=O)Nc3ccc(C)cc3C)c2)c1C	MPTP block 92 | MPTP counter 72
Fc1ccccc1CNC(=S)Nc1cccc(C(F)(F)F)c1	MPTP block 74, GRIN3A LBD mod 14 | MPTP counter 97
Cc1cc(C)cc(OCC(O)CN2CCC(CN3C(=O)c4cccc5cccc(c45)C3=O)CC2)c1 (centres undefined)	MPTP block 98, Myeloid diff MLP inconclusive | MPTP counter 100
OC1CCCCC1	none
COC(=O)c1sc(N2C(=O)C(=O)/C(=C(/O)c3ccc(C)cc3)C2c2ccco2)nc1C (centres undefined)	none (no result: FAS TE block, MPTP block, Myeloid diff MLP, rCAG binder)
Cc1oc(S(=O)(=O)N2CCCCC2)cc1NC(=O)Nc1ccccc1	MPTP block 51.2 | MPTP counter 54.0
CCNC(=S)N(Cc1cc2cccc(C)c2[nH]c1=O)C1CCCC1	none
Cc1ccc2c(c1)C1CS(=O)(=O)N(Cc3ccccc3)C(=O)N1C2 (centres undefined)	none (no result: FAS TE block, MPTP block, Myeloid diff MLP, GRIN3A LBD mod)
C[C@H]1CN(S(=O)(=O)C(C)(C)C)[C@@H](CCO)/C1=C\CCO	none (no result: FAS TE block, MPTP block, Myeloid diff MLP, GRIN3A LBD mod)
Cn1c(NC(=O)c2ccc(S(=O)(=O)N3CCOCC3)cc2)cc(=O)n(C)c1=O	none
COc1ccc(Cl)cc1C(=O)NNC(=O)c1nn(C)c(=O)c2ccccc12	none
CC(C)C(=O)Nc1ccc(Cl)cc1-c1nc2ccccc2[nH]c1=O	none
CCOc1ccccc1Oc1cn[nH]c1-c1ccc(O)cc1O	none
CN(C)CCCNS(=O)(=O)c1ccc(N2CCN(Cc3ccc4c(c3)OCO4)CC2)c([N+](=O)[O-])c1	MPTP block 87.2 | MPTP counter 93.1
Cc1ccc(C(C)C)c(OCCn2ccnc2C)c1	none
Oc1ccc(-c2nnc(SCC3CCCCC3)o2)cc1	MPTP block 55 | MPTP counter 54
Cc1nn(-c2ccccc2)c(N2CCCC2)c1/C=N/NC(=O)c1cc2ccccc2cc1O	MPTP block 96.9 | MPTP counter 69.8
O=C(NC(C(=O)N/N=C/c1cccc2ccccc12)c1n[nH]c(=O)c2ccccc12)c1ccccc1 (centres undefined)	none
